# Laboratory results reported in the supplement of paper PMC12282887.
# ± gives the standard deviation of the averaged measurements.
# Experiments:
# Assay in all cases: promoter activity interaction Z-score (Lux/OD deviation from empty-vector control); higher = stronger promoter induction by the compound
# [1] = tested on: E. coli BW25113 acrABp lux reporter
# Method in brief: (§1)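 Reporter strains of E. coli BW25113 grew at 37°C in 40 µl LB Lennox in 384-well plates. Readings of OD600 and luminescence were taken every 30 min over 12 h, integrated over 0–8 h (wild type) or 1–9 h (deletion strains), and wells below 10% of the median growth value were excluded. Scores are Z-transformed residuals of growth-normalised luminescence from a fit against a control.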
# [2] = tested on: E. coli BW25113 marRABp lux reporter
# Method in brief: as §1
# [3] = tested on: E. coli BW25113 micFp lux reporter
# Method in brief: as §1
# [4] = tested on: E. coli BW25113 ompFp lux reporter
# Method in brief: as §1
# [5] = tested on: E. coli BW25113 robp lux reporter
# Method in brief: as §1
# [6] = tested on: E. coli BW25113 soxSp lux reporter
# Method in brief: as §1
# [7] = tested on: E. coli BW25113 tolCp lux reporter
# Method in brief: as §1
# [8] = 13.5 µg/ml, genetic background: wild type
# [9] = 13.5 µg/ml, genetic background: ΔmarA
# [10] = 13.5 µg/ml, genetic background: Δrob
# [11] = 13.5 µg/ml, genetic background: ΔsoxS
# [12] = 26.9 µg/ml, genetic background: wild type
# [13] = 26.9 µg/ml, genetic background: ΔmarA
# [14] = 26.9 µg/ml, genetic background: Δrob
# [15] = 26.9 µg/ml, genetic background: ΔsoxS
# [16] = 53.9 µg/ml, genetic background: wild type
# [17] = 53.9 µg/ml, genetic background: ΔmarA
# [18] = 53.9 µg/ml, genetic background: Δrob
# [19] = 53.9 µg/ml, genetic background: ΔsoxS
# [20] = 107.7 µg/ml, genetic background: wild type
# [21] = 107.7 µg/ml, genetic background: ΔmarA
# [22] = 107.7 µg/ml, genetic background: Δrob
# [23] = 107.7 µg/ml, genetic background: ΔsoxS
smiles,measurement,setting,value
CC(=O)O[C@H]1C[C@@]2(C)[C@@H](C[C@@H](O)[C@H]3[C@@]4(C)CC[C@@H](O)[C@@H](C)[C@@H]4CC[C@@]32C)/C1=C(\CCC=C(C)C)C(=O)O [Fusidic acid],promoter activity interaction Z-score,[1]; [8],-0.2451 ± 0.00049
same,promoter activity interaction Z-score,[1]; [9],0.318 ± 0.51
same,promoter activity interaction Z-score,[1]; [10],0.252 ± 0.008
same,promoter activity interaction Z-score,[1]; [11],0.129 ± 0.4
same,promoter activity interaction Z-score,[1]; [12],0.0211 ± 0.13
same,promoter activity interaction Z-score,[1]; [13],0.239 ± 0.78
same,promoter activity interaction Z-score,[1]; [14],0.206 ± 0.18
same,promoter activity interaction Z-score,[1]; [15],0.227 ± 0.21
same,promoter activity interaction Z-score,[1]; [16],0.215 ± 0.26
same,promoter activity interaction Z-score,[1]; [17],-0.794 ± 0.83
same,promoter activity interaction Z-score,[1]; [18],0.292 ± 0.025
same,promoter activity interaction Z-score,[1]; [19],0.624 ± 0.086
same,promoter activity interaction Z-score,[1]; [20],0.448 ± 0.38
same,promoter activity interaction Z-score,[1]; [21],-0.757 ± 0.87
same,promoter activity interaction Z-score,[1]; [22],0.221 ± 0.22
same,promoter activity interaction Z-score,[1]; [23],0.66 ± 0.14
same,promoter activity interaction Z-score,[2]; [8],-0.438 ± 0.029
same,promoter activity interaction Z-score,[2]; [9],0.0154 ± 0.048
same,promoter activity interaction Z-score,[2]; [10],-0.0451 ± 0.073
same,promoter activity interaction Z-score,[2]; [11],0.0686 ± 0.1
same,promoter activity interaction Z-score,[2]; [12],0.0382 ± 0.39
same,promoter activity interaction Z-score,[2]; [13],0.3 ± 0.31
same,promoter activity interaction Z-score,[2]; [14],0.0321 ± 0.089
same,promoter activity interaction Z-score,[2]; [15],0.122 ± 0.072
same,promoter activity interaction Z-score,[2]; [16],0.384 ± 0.077
same,promoter activity interaction Z-score,[2]; [17],0.457 ± 0.14
same,promoter activity interaction Z-score,[2]; [18],0.307 ± 0.22
same,promoter activity interaction Z-score,[2]; [19],0.418 ± 0.13
same,promoter activity interaction Z-score,[2]; [20],0.539 ± 0.64
same,promoter activity interaction Z-score,[2]; [21],0.236 ± 0.49
same,promoter activity interaction Z-score,[2]; [22],0.523 ± 0.97
same,promoter activity interaction Z-score,[2]; [23],1.17 ± 0.92
same,promoter activity interaction Z-score,[3]; [8],-0.214 ± 0.048
same,promoter activity interaction Z-score,[3]; [9],-0.0141 ± 0.037
same,promoter activity interaction Z-score,[3]; [10],-0.006 ± 0.044
same,promoter activity interaction Z-score,[3]; [11],-0.317 ± 0.02
same,promoter activity interaction Z-score,[3]; [12],-0.0316 ± 0.083
same,promoter activity interaction Z-score,[3]; [13],0.0308 ± 0.044
same,promoter activity interaction Z-score,[3]; [14],0.011 ± 0.0025
same,promoter activity interaction Z-score,[3]; [15],-0.033 ± 0.14
same,promoter activity interaction Z-score,[3]; [16],0.0882 ± 0.31
same,promoter activity interaction Z-score,[3]; [17],-0.146 ± 0.084
same,promoter activity interaction Z-score,[3]; [18],0.0235 ± 0.18
same,promoter activity interaction Z-score,[3]; [19],0.413 ± 0.28
same,promoter activity interaction Z-score,[3]; [20],-0.681 ± 0.064
same,promoter activity interaction Z-score,[3]; [21],-0.356 ± 0.068
same,promoter activity interaction Z-score,[3]; [22],-0.293 ± 0.013
same,promoter activity interaction Z-score,[3]; [23],-0.184 ± 0.18
same,promoter activity interaction Z-score,[4]; [8],-0.312 ± 0.41
same,promoter activity interaction Z-score,[4]; [9],0.0814 ± 0.3
same,promoter activity interaction Z-score,[4]; [10],0.107 ± 0.54
same,promoter activity interaction Z-score,[4]; [11],-0.462 ± 0.18
same,promoter activity interaction Z-score,[4]; [12],-0.129 ± 0.58
same,promoter activity interaction Z-score,[4]; [13],0.219 ± 0.59
same,promoter activity interaction Z-score,[4]; [14],0.223 ± 0.2
same,promoter activity interaction Z-score,[4]; [15],-0.211 ± 0.02
same,promoter activity interaction Z-score,[4]; [16],-0.237 ± 0.057
same,promoter activity interaction Z-score,[4]; [17],-0.149 ± 0.12
same,promoter activity interaction Z-score,[4]; [18],-0.602 ± 0.36
same,promoter activity interaction Z-score,[4]; [19],-0.00876 ± 0.4
same,promoter activity interaction Z-score,[4]; [20],-1.9 ± 0.91
same,promoter activity interaction Z-score,[4]; [21],-1.77 ± 0.15
same,promoter activity interaction Z-score,[4]; [22],-2.39 ± 0.61
same,promoter activity interaction Z-score,[4]; [23],-1.36 ± 0.43
same,promoter activity interaction Z-score,[5]; [8],-0.978 ± 0.39
same,promoter activity interaction Z-score,[5]; [9],-0.301 ± 0.26
same,promoter activity interaction Z-score,[5]; [10],0.242 ± 0.41
same,promoter activity interaction Z-score,[5]; [11],-0.23 ± 0.61
same,promoter activity interaction Z-score,[5]; [12],-0.593 ± 0.31
same,promoter activity interaction Z-score,[5]; [13],-0.113 ± 0.0094
same,promoter activity interaction Z-score,[5]; [14],0.3 ± 0.32
same,promoter activity interaction Z-score,[5]; [15],0.424 ± 1.6
same,promoter activity interaction Z-score,[5]; [16],-1.1 ± 0.35
same,promoter activity interaction Z-score,[5]; [17],-0.572 ± 0.84
same,promoter activity interaction Z-score,[5]; [18],-0.82 ± 0.47
same,promoter activity interaction Z-score,[5]; [19],-0.24 ± 0.27
same,promoter activity interaction Z-score,[5]; [20],-2.27 ± 0.22
same,promoter activity interaction Z-score,[5]; [21],-1.34 ± 0.73
same,promoter activity interaction Z-score,[5]; [22],-1.46 ± 0.021
same,promoter activity interaction Z-score,[5]; [23],-1.76 ± 0.91
same,promoter activity interaction Z-score,[6]; [8],-0.189 ± 0.017
same,promoter activity interaction Z-score,[6]; [9],0.127 ± 0.11
same,promoter activity interaction Z-score,[6]; [10],0.138 ± 0.11
same,promoter activity interaction Z-score,[6]; [11],0.0742 ± 0.26
same,promoter activity interaction Z-score,[6]; [12],-0.0314 ± 0.05
same,promoter activity interaction Z-score,[6]; [13],0.331 ± 0.089
same,promoter activity interaction Z-score,[6]; [14],0.221 ± 0.14
same,promoter activity interaction Z-score,[6]; [15],0.0543 ± 0.37
same,promoter activity interaction Z-score,[6]; [16],0.0312 ± 0.095
same,promoter activity interaction Z-score,[6]; [17],0.0894 ± 0.086
same,promoter activity interaction Z-score,[6]; [18],0.0824 ± 0.045
same,promoter activity interaction Z-score,[6]; [19],0.2418 ± 0.00036
same,promoter activity interaction Z-score,[6]; [20],0.133 ± 0.093
same,promoter activity interaction Z-score,[6]; [21],0.303 ± 0.013
same,promoter activity interaction Z-score,[6]; [22],0.683 ± 0.014
same,promoter activity interaction Z-score,[6]; [23],1.13 ± 0.34
same,promoter activity interaction Z-score,[7]; [8],0.0553 ± 0.57
same,promoter activity interaction Z-score,[7]; [9],0.818 ± 0.39
same,promoter activity interaction Z-score,[7]; [10],0.166 ± 0.013
same,promoter activity interaction Z-score,[7]; [11],0.269 ± 0.96
same,promoter activity interaction Z-score,[7]; [12],-0.129 ± 0.34
same,promoter activity interaction Z-score,[7]; [13],0.688 ± 0.72
same,promoter activity interaction Z-score,[7]; [14],-0.187 ± 0.52
same,promoter activity interaction Z-score,[7]; [15],0.868 ± 0.14
same,promoter activity interaction Z-score,[7]; [16],0.388 ± 0.25
same,promoter activity interaction Z-score,[7]; [17],-0.396 ± 0.26
same,promoter activity interaction Z-score,[7]; [18],-0.151 ± 1.6
same,promoter activity interaction Z-score,[7]; [19],-0.374 ± 0.68
same,promoter activity interaction Z-score,[7]; [20],-1.44 ± 0.11
same,promoter activity interaction Z-score,[7]; [21],-0.24 ± 0.18
same,promoter activity interaction Z-score,[7]; [22],-0.656 ± 0.49
same,promoter activity interaction Z-score,[7]; [23],0.133 ± 0.45
